One assay has as its target T1, ETV3 (Homo sapiens, UniProt P41162-2 1-143).
T1 sequence: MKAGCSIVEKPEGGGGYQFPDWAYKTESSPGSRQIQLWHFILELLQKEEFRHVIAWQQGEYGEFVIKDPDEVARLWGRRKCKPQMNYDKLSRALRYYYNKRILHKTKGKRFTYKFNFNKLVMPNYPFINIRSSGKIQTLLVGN
Kind of assay: DAPPL (digital affinity profiling via proximity ligation, sequencing); 10 mM Tris-HCl pH 7.5, 50 mM NaCl, 1 mM DTT, 4% glycerol, room temperature, 30 min; GST-TFs on glutathione beads, 16-mer random dsDNA library, 0.1% formaldehyde crosslink after washing; high values mean tight binding. The settings on record: protein: recombinant; tags: N-terminal GST; dsDNA, one strand shown. In short, it runs like this:
(§1)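 Pools of DNA-barcoded human transcription factors, expressed in yeast as GST fusions on glutathione beads and combined with a tag-only sample, were incubated with 200 nmole of a 16-mer random double-stranded DNA library. Incubation took 30 min at room temperature in Tris/NaCl/DTT/glycerol buffer and was followed by washing, 0.1% formaldehyde crosslinking, proximity ligation (BsaI/T4 ligase, 1 h, 37 °C), PCR amplification and sequencing on an Illumina NextSeq500. Binding signal is the ratio of a hexamer's read frequency for a factor to its frequency for the tag-only sample.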
Sequence of ETV6 (P41212 whole entry): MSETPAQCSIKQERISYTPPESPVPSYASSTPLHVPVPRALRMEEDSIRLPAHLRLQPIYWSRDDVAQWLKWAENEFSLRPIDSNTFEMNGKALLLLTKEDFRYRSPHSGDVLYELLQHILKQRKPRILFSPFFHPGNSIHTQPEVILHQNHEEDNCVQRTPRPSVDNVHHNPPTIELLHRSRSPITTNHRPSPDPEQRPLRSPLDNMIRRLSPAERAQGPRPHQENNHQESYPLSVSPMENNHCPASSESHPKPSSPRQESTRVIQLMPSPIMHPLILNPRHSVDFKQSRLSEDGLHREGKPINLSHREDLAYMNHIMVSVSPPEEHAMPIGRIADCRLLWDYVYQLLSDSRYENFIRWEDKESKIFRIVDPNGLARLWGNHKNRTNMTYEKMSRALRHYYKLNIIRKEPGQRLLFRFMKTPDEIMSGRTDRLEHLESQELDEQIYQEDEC
On to TACCAT, for which the binding signal is 1.17 fold enrichment (6-mer frequency, TF over GST control).
The same measure, in the same setting: in the case of GTTCCT it was 1.88 fold enrichment (6-mer frequency, TF over GST control); in that of CCGCCT, 1.64 fold enrichment (6-mer frequency, TF over GST control).
AAATTG: the binding signal is 1.28 fold enrichment (6-mer frequency, TF over GST control).
Turning to AAAAAG, the binding signal was 1.23 fold enrichment (6-mer frequency, TF over GST control).
For TATTTT, the binding signal is 1.39 fold enrichment (6-mer frequency, TF over GST control).
The same measure, in the same setting: as for CTTCGT, the figure is 1.31 fold enrichment (6-mer frequency, TF over GST control); as for GTTATT, 1.2 fold enrichment (6-mer frequency, TF over GST control).
Regarding CCTGCT, the binding signal was 1.67 fold enrichment (6-mer frequency, TF over GST control).
On the same count and under the same terms, as for CTAGCA, the figure is 1.18 fold enrichment (6-mer frequency, TF over GST control).
The same measure, in the same setting: in the case of ATGACC it was 1.47 fold enrichment (6-mer frequency, TF over GST control); in that of CTTCCG, 8.47 fold enrichment (6-mer frequency, TF over GST control).
On to AATGAC, for which the binding signal was 1.35 fold enrichment (6-mer frequency, TF over GST control).
Same read-out and setting: as for ACCGAT, the figure is 1.13 fold enrichment (6-mer frequency, TF over GST control).
In the case of ATACGA, the binding signal was 1.11 fold enrichment (6-mer frequency, TF over GST control).
Same read-out and setting: in the case of TCTCGA it was 1.4 fold enrichment (6-mer frequency, TF over GST control); in that of TGACCG, 1.53 fold enrichment (6-mer frequency, TF over GST control).
The same measure, in the same setting: in the case of TCTGCA it was 1.2 fold enrichment (6-mer frequency, TF over GST control).
With TACGAC, the binding signal was 1.33 fold enrichment (6-mer frequency, TF over GST control).
Same read-out and setting: in the case of TAAGTA it was 1.23 fold enrichment (6-mer frequency, TF over GST control).
Take GTTCTC: the binding signal was 1.35 fold enrichment (6-mer frequency, TF over GST control).
Still for that read-out and setting: as for TTTTAA, the figure is 1.23 fold enrichment (6-mer frequency, TF over GST control); as for ATGCTT, 1.31 fold enrichment (6-mer frequency, TF over GST control); as for ATCCTG, 1.61 fold enrichment (6-mer frequency, TF over GST control).
On to ACACTT, for which the binding signal is 1.66 fold enrichment (6-mer frequency, TF over GST control).
Turning to ATTCTC, the binding signal was 1.17 fold enrichment (6-mer frequency, TF over GST control).
On the same count and under the same terms, as for TCTTTG, the figure is 1.21 fold enrichment (6-mer frequency, TF over GST control); as for CAATTC, 1.31 fold enrichment (6-mer frequency, TF over GST control); as for TAATTT, 1.24 fold enrichment (6-mer frequency, TF over GST control).
Turning to ACTGAT, the binding signal is 1.25 fold enrichment (6-mer frequency, TF over GST control).
On the same count and under the same terms, as for TTTTTG, the figure is 1.29 fold enrichment (6-mer frequency, TF over GST control); as for TTTTCG, 1.25 fold enrichment (6-mer frequency, TF over GST control); as for TCGACT, 1.4 fold enrichment (6-mer frequency, TF over GST control).
In the case of TTATGT, the binding signal is 1.34 fold enrichment (6-mer frequency, TF over GST control).
As for TTATCT, the binding signal is 1.28 fold enrichment (6-mer frequency, TF over GST control).
On to CCGTTC, for which the binding signal is 1.38 fold enrichment (6-mer frequency, TF over GST control).
Consider AAACTA, for which the binding signal is 1.24 fold enrichment (6-mer frequency, TF over GST control).
Take TACATG: the binding signal is 1.33 fold enrichment (6-mer frequency, TF over GST control).
Same read-out and setting: in the case of GTTGCT it was 1.51 fold enrichment (6-mer frequency, TF over GST control).

The next assay concerns the target ETV6 (Homo sapiens, UniProt P41212 1-452). The assay is described as above. The note with it: protein: recombinant; tags: N-terminal GST; dsDNA, one strand shown. Summed up:
as §1
In the case of TACCAT, the binding signal was 1.17 fold enrichment (6-mer frequency, TF over GST control).
Still for that read-out and setting: as for GTTCCT, the figure is 1.82 fold enrichment (6-mer frequency, TF over GST control); as for CCGCCT, 1.64 fold enrichment (6-mer frequency, TF over GST control).
Same read-out and setting: in the case of AAATTG it was 1.34 fold enrichment (6-mer frequency, TF over GST control); in that of AAAAAG, 1.21 fold enrichment (6-mer frequency, TF over GST control).
Take TATTTT: the binding signal is 1.36 fold enrichment (6-mer frequency, TF over GST control).
In the case of CTTCGT, the binding signal is 1.31 fold enrichment (6-mer frequency, TF over GST control).
Take GTTATT: the binding signal is 1.2 fold enrichment (6-mer frequency, TF over GST control).
On to CCTGCT, for which the binding signal is 1.68 fold enrichment (6-mer frequency, TF over GST control).
Take CTAGCA: the binding signal is 1.18 fold enrichment (6-mer frequency, TF over GST control).
For the sequence ATGACC, the binding signal was 1.53 fold enrichment (6-mer frequency, TF over GST control).
In the case of CTTCCG, the binding signal was 9.62 fold enrichment (6-mer frequency, TF over GST control).
Still for that read-out and setting: as for AATGAC, the figure is 1.49 fold enrichment (6-mer frequency, TF over GST control); as for ACCGAT, 1.08 fold enrichment (6-mer frequency, TF over GST control).
The same measure, in the same setting: in the case of ATACGA it was 1.08 fold enrichment (6-mer frequency, TF over GST control).
In the case of TCTCGA, the binding signal was 1.47 fold enrichment (6-mer frequency, TF over GST control).
Take TGACCG: the binding signal is 1.36 fold enrichment (6-mer frequency, TF over GST control).
Take TCTGCA: the binding signal was 1.23 fold enrichment (6-mer frequency, TF over GST control).
Consider TACGAC, for which the binding signal is 1.29 fold enrichment (6-mer frequency, TF over GST control).
Consider TAAGTA, for which the binding signal is 1.28 fold enrichment (6-mer frequency, TF over GST control).
On the same count and under the same terms, as for GTTCTC, the figure is 1.23 fold enrichment (6-mer frequency, TF over GST control).
Still for that read-out and setting: in the case of TTTTAA it was 1.27 fold enrichment (6-mer frequency, TF over GST control).
The same measure, in the same setting: as for ATGCTT, the figure is 1.3 fold enrichment (6-mer frequency, TF over GST control).
In the case of ATCCTG, the binding signal was 1.48 fold enrichment (6-mer frequency, TF over GST control).
As to ACACTT, the binding signal was 1.95 fold enrichment (6-mer frequency, TF over GST control).
Regarding ATTCTC, the binding signal was 1.23 fold enrichment (6-mer frequency, TF over GST control).
As to TCTTTG, the binding signal was 1.16 fold enrichment (6-mer frequency, TF over GST control).
The same measure, in the same setting: in the case of CAATTC it was 1.16 fold enrichment (6-mer frequency, TF over GST control); in that of TAATTT, 1.39 fold enrichment (6-mer frequency, TF over GST control).
On the same count and under the same terms, in the case of ACTGAT it was 1.2 fold enrichment (6-mer frequency, TF over GST control); in that of TTTTTG, 1.23 fold enrichment (6-mer frequency, TF over GST control); in that of TTTTCG, 1.09 fold enrichment (6-mer frequency, TF over GST control).
Consider TCGACT, for which the binding signal was 1.35 fold enrichment (6-mer frequency, TF over GST control).
In the case of TTATGT, the binding signal was 1.43 fold enrichment (6-mer frequency, TF over GST control).
TTATCT: the binding signal was 1.25 fold enrichment (6-mer frequency, TF over GST control).
Still for that read-out and setting: as for CCGTTC, the figure is 1.37 fold enrichment (6-mer frequency, TF over GST control); as for AAACTA, 1.25 fold enrichment (6-mer frequency, TF over GST control); as for TACATG, 1.24 fold enrichment (6-mer frequency, TF over GST control).
Still for that read-out and setting: as for GTTGCT, the figure is 1.29 fold enrichment (6-mer frequency, TF over GST control).

These data come from paper PMC7862700, “An all-to-all approach to the identification of sequence-specific readers for epigenetic DNA modifications on cytosine”.
